# PMC7862700, “An all-to-all approach to the identification of sequence-specific readers for epigenetic DNA modifications on cytosine”
# Assays:
# Test in all cases: DAPPL (digital affinity profiling via proximity ligation, sequencing); 10 mM Tris-HCl pH 7.5, 50 mM NaCl, 1 mM DTT, 4% glycerol, room temperature, 30 min; GST-TFs on glutathione beads, 16-mer random dsDNA library, 0.1% formaldehyde crosslink after washing; high values mean tight binding
# Settings in all cases: protein: recombinant; tags: N-terminal GST; dsDNA, one strand shown
# ETV5 = ETV5 (Homo sapiens, UniProt P41161 1-510)
# In short: (§1)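 After expression in yeast as GST fusions, human transcription factors were bound to glutathione beads, DNA-barcoded and mixed with a tag-only sample. The pools were incubated with 200 nmole of a 16-mer random double-stranded DNA library in Tris/NaCl/DTT/glycerol buffer (30 min, room temperature), washed and crosslinked with 0.1% formaldehyde. Proximity ligation with BsaI/T4 ligase ran for 1 h at 37 °C, before PCR amplification and sequencing on an Illumina NextSeq500. Binding signal is a hexamer's read frequency for a factor divided by its frequency for the tag-only sample.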
# SPIC = target: T1, SPIC (Homo sapiens, UniProt Q8N5J4 1-248)
# T1 sequence: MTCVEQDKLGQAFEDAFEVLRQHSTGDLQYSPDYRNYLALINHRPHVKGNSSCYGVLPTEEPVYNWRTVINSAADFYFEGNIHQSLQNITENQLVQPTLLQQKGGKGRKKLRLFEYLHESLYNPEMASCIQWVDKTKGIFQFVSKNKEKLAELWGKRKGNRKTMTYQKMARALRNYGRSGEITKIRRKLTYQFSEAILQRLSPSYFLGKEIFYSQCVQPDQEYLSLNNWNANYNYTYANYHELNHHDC
# In short: as §1
# ELF4 = ELF4 (Homo sapiens, UniProt Q99607 1-663)
# In short: as §1
# ETV1 = ETV1 (Homo sapiens, UniProt P50549 1-477)
# In short: as §1
# ERF = target: T2, ERF (Homo sapiens, UniProt P50548 1-548)
# T2 sequence: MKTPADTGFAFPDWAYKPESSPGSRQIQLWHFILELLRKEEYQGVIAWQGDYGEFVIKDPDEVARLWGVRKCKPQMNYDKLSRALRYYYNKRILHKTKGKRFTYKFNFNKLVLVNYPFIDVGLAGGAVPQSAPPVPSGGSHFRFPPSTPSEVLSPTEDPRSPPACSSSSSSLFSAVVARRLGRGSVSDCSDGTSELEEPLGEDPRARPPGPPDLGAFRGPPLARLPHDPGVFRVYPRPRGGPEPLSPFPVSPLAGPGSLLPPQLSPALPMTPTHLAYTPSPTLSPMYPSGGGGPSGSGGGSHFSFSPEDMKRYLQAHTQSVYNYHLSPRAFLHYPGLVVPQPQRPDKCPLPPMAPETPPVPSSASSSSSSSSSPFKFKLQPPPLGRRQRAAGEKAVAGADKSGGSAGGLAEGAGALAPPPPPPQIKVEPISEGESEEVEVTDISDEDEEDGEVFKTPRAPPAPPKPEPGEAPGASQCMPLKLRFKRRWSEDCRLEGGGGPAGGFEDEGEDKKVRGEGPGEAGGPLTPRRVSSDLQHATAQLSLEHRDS
# In short: as §1
# ETV3L = target: T3, ETV3L (Homo sapiens, UniProt Q6ZN32 1-361)
# T3 sequence: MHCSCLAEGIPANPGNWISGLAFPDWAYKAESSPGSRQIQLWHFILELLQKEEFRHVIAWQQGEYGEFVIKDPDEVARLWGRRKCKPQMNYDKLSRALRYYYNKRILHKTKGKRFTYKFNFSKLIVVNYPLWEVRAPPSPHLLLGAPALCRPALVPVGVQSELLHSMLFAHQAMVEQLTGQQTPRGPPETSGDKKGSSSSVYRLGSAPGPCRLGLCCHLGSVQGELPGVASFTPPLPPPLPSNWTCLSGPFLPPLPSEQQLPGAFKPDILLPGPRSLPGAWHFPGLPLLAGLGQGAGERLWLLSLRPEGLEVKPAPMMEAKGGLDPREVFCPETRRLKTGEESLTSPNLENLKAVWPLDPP
# In short: as §1
# ETS2 = target: T4, ETS2 (Homo sapiens, UniProt P15036 1-469)
# T4 sequence: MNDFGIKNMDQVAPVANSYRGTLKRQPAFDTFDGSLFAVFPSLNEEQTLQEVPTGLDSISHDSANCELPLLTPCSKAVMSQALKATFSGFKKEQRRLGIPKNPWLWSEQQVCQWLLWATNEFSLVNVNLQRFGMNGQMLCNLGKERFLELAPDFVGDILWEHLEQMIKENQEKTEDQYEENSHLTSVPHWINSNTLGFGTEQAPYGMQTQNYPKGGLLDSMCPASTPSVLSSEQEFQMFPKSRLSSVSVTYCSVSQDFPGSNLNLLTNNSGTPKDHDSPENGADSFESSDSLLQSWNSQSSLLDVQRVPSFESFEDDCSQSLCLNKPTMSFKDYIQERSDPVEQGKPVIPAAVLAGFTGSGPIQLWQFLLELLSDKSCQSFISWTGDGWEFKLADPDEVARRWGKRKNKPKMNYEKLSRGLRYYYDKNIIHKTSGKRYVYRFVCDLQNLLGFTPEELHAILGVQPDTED
# In short: as §1
# SPDEF = target: T5, SPDEF (Homo sapiens, UniProt O95238 1-335)
# T5 sequence: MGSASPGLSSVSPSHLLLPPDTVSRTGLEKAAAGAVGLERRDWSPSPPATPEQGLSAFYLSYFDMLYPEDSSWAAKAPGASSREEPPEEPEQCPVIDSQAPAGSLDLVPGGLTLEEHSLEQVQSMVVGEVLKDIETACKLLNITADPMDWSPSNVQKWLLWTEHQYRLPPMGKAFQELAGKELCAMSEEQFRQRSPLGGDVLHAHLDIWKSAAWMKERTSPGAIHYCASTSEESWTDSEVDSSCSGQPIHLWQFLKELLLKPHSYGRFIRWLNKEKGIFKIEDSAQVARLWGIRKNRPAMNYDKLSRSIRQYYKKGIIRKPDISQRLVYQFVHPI
# In short: as §1
# ETV3 = target: T6, ETV3 (Homo sapiens, UniProt P41162-2 1-143)
# T6 sequence: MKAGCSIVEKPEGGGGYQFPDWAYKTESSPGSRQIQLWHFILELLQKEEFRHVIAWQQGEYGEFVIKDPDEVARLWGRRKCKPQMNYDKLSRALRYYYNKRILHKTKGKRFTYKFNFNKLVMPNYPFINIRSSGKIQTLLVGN
# In short: as §1
# ETV6 = ETV6 (Homo sapiens, UniProt P41212 1-452)
# In short: as §1
# Chain of ETV5 (P41161 whole entry, the tested form may be a part): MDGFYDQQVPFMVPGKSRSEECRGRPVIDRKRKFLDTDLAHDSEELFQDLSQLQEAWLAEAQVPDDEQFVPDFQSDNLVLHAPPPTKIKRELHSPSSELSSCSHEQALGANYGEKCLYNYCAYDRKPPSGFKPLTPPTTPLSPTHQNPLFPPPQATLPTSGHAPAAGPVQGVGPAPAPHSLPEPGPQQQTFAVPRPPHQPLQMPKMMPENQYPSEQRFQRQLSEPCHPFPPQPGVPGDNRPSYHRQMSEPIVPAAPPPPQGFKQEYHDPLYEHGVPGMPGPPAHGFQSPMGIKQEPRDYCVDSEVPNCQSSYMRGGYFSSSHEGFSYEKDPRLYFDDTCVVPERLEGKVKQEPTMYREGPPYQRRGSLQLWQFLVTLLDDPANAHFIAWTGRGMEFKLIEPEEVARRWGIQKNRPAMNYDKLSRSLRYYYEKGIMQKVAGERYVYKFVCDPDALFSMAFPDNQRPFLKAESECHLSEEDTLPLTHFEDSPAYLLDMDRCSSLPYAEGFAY
# Chain of ETV6 (P41212 whole entry): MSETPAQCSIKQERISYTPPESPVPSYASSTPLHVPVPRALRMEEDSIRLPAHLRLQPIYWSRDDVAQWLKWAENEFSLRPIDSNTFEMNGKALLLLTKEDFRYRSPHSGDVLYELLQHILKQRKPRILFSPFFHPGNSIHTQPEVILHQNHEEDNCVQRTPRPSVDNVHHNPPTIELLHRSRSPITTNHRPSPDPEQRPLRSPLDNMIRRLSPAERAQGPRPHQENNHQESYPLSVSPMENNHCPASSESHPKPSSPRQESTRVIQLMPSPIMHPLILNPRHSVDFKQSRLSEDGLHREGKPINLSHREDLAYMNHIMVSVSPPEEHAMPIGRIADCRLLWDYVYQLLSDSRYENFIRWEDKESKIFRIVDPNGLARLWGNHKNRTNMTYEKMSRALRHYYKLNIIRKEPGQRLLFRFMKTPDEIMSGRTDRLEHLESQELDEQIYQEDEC
# Chain of ELF4 (Q99607 whole entry): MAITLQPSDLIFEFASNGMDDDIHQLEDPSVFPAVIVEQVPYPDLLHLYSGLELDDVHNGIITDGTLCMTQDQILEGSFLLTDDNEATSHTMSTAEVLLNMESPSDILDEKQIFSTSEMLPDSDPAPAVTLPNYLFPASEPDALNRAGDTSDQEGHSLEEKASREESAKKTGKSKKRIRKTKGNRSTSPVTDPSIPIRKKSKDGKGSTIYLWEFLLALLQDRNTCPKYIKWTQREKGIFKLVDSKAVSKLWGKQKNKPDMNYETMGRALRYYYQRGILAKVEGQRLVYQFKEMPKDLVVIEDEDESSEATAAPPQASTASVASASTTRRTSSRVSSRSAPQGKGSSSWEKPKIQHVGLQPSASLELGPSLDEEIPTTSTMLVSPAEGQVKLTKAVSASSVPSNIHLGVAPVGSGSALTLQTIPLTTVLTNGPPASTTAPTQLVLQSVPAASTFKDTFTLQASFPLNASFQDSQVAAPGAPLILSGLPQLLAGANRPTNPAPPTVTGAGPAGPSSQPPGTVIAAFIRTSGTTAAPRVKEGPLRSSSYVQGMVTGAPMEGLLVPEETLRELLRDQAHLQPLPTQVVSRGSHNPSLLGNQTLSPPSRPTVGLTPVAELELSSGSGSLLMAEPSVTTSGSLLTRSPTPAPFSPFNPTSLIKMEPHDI
# Chain of ETV1 (P50549 whole entry): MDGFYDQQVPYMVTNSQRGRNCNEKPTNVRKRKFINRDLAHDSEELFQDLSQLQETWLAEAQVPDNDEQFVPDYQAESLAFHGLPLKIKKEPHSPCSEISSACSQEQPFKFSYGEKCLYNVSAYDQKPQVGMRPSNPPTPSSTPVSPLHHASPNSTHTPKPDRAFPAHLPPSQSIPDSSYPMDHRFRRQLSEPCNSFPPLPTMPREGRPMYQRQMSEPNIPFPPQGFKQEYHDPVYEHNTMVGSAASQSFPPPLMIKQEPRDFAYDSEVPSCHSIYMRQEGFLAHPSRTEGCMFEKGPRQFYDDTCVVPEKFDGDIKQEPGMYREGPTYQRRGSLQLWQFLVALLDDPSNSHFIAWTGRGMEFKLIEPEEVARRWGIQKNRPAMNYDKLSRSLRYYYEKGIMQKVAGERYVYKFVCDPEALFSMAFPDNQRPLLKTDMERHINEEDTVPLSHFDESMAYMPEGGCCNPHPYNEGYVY
sequence,measurement,setting,value
GGTTTT,binding signal,ETV5,"1.11 fold enrichment (6-mer frequency, TF over GST control)"
same,binding signal,SPIC,"1.04 fold enrichment (6-mer frequency, TF over GST control)"
same,binding signal,ELF4,"1.15 fold enrichment (6-mer frequency, TF over GST control)"
same,binding signal,ETV1,"1.15 fold enrichment (6-mer frequency, TF over GST control)"
same,binding signal,ERF,"1.24 fold enrichment (6-mer frequency, TF over GST control)"
same,binding signal,ETV3L,"1.08 fold enrichment (6-mer frequency, TF over GST control)"
same,binding signal,ETS2,"1.1 fold enrichment (6-mer frequency, TF over GST control)"
same,binding signal,SPDEF,"1.07 fold enrichment (6-mer frequency, TF over GST control)"
same,binding signal,ETV3,"1.14 fold enrichment (6-mer frequency, TF over GST control)"
same,binding signal,ETV6,"1.05 fold enrichment (6-mer frequency, TF over GST control)"
